This passage reports AC50 and outcome results from PubChem BioAssay (EPA / NIEHS).

Each structure is given as a SMILES string. Active and inactive are the calls of the source. How the source made its calls: active means hit-call score of the fitted dose curve at least 0.9, where 1 is the maximum; inactive means score below 0.9.

The nature of the assay: CCTE_Padilla_ZF_Score.General: CCTE's 144 Hour Post-fertilization zebrafish Assay Score for General Malformation, Padilla Lab (AID 2284411). The protocol: CCTE_Padilla_ZF_Phenotype_Score is a whole embryo, multiplexed assay using zebrafish ova exposed for 144 hours post fertilization on a 96-well plate.CCTE_Padilla_ZF_Score.General is one of one assay component(s) measured or calculated from the CCTE_Padilla_ZF_Phenotype_Score assay. It is designed to make measurements of zebrafish development as detected with brightfield microscopy of developing zebrafish embryos.Data from the assay component CCTE_Padilla_ZF_Score.General was analyzed into 1 assay endpoints. This assay endpoint, CCTE_Padilla_ZF_Score.General, was analyzed in the positive analysis fitting direction relative to DMSO as the negative control and baseline of activity. Using a type of viability reporter, gain-of-signal activity can be used to understand changes in developmentals as they relate to the whole embryo. To generalize the intended target to other relatable targets, this assay endpoint is annotated to the zebrafish development intended target family, where the subfamily is embryonic morphogenesis.
Zebrafish husbandry: Wild type adult zebrafish (Danio rerio; undefined outbred stock obtained from Aquatic Research Organisms, Hampton, NH, 03842) were housed in an AAALAC-approved animal facility at 28C with a 14:10 h light: dark cycle (lights on at 08:30 h). Adult fish (2-3 females per male; density = 15-20 adults per tank) were kept in one of several 9-liter (L) flow-through colony tanks (Aquaneering Inc., San Diego, CA). All adults in a colony tank were placed in a 2 L (static) breeding tank (Aquatic Habitats, Apopka, FL) one hour prior to light onset. Typically, adults from two to three colony tanks were mated on the same day. Two hours after light onset the adults were returned to the colony tank. All embryos were gathered from each breeder tank, pooled, and placed in a 28C water bath for 2 h, followed by two washes with 0.06% bleach (v/v) in 10% Hanks' Balanced Salt Solution (13.7 mM NaCl 0.54 mM KCl, 25 uM Na2HPO4, 130 uM CaCl2 100 um MgSO4 and 420 um NaHCO3,), hereafter referred to as Hanks' solution, for 5 min in order to remove any residual bacteria or fungi. Immediately following washing, the embryos were examined, and healthy embryos were separated from dead or unfertilized eggs and moved into fresh Hanks'. Chemical exposures: Zebrafish embryos were exposed in 96-well plates. Between 6- and 8-hours post fertilization (hpf), healthy embryos (with chorions) were transferred, one embryo per well, into 96 well (0.5 mL) microtiter plates (Cell Culture-Treated, Flat-Bottom Microplate 96 well [Corning Costar, Kennebunk, ME; Cat 09-761-145]) filled with 200 uL of Hanks' solution. A random number generator was used to assign the order in which the rows of embryos were plated in 96 well plates each week. After plating, the embryos were dosed with 0.8 uL of the chemical dosing solution then immediately sealed with AlumaSeal II (Excel Scientific Inc, Victorville, CA) to prevent volatilization of the chemicals, and then placed in a leakproof secondary container. These containers were placed in an incubator maintained on a 14:10 h light: dark cycle at 26C for rearing. On 5 dpf, live larvae were gently moved out of the plate with test chemicals and into a new 96 well mesh plate (Millipore Corp., Bedford, MA) with just the Hanks' solution. Once within the mesh well plate, the animals were rinsed with 400 uL of fresh Hanks' three times, and then the plates were covered with a non-adhesive material (Microseal A, BioRad, Hercules, CA), plate lid added, and then plate sides wrapped in Parafilm (PM992, Bermis Company, Neenah, WI), and returned to the incubator. […]
As usually defined, the AC50 is the concentration at which the activity in the assay is half-maximal. For the compound `OC(O)(C(F)C(O)(O)C(F)(F)F)C(F)(F)F`, the AC50 was 32.4 µM (active).

`S=P(N1CC1)(N1CC1)N1CC1`: the compound was called inactive.

On to `OCCC(F)(F)C(F)(F)C(F)(F)C(F)(F)F`, for which the call was inactive.

As for `NCC(F)(F)C(F)(F)C(F)(F)C(F)(F)F`, the outcome was inactive.

With `FC(F)=C(F)C(F)(F)C(F)(F)C(F)(F)C(F)(F)C(F)(F)C(F)(F)F`, the result was inactive.

On to `FC(F)(F)COC(OCC(F)(F)F)OCC(F)(F)F`, for which the outcome was inactive.

With `FC(F)C(F)(F)COCC1CO1` (stereo unspecified), the AC50 was 9.44 µM (active).

With `O=S(=O)(O)CCC(F)(F)C(F)(F)C(F)(F)C(F)(F)C(F)(F)C(F)(F)F`, the outcome was inactive.

As to `O=C(Cl)C(F)(F)C(F)(F)C(F)(F)C(=O)Cl`, the result was inactive.

With `C[Si](C)(C)C(F)(F)C(F)(F)C(F)(F)F`, the compound was called inactive.

`FC(F)(F)C(F)(F)C(F)(F)C(F)(F)C(F)(F)C(F)(F)I`: the result was inactive.
